Results published in PubChem BioAssay (NCATS).
Results filed as inconclusive are left out. Activity calls are given as the source filed them. Calls come from the whole dose curve; as a rule, active = well fitted inhibition curve with a large enough effect; inconclusive = small, poorly fitted or top-dose-only effect; inactive = no such curve, though single readings can be large or run the other way.

biological target: Cytochrome P450 3A7 (Homo sapiens) (UniProt P24462); assay: Cytochrome P450 family 3 subfamily A member 7 (CYP3A7) small molecule antagonists: luciferase biochemical qHTS assay (AID 1963596); settings: P450-Glo CYP3A7 enzyme luminescence, 1 h; series mostly up to 57.4 µM; activity change, negative = inhibition: at the top concentration; note: nearly all actives have a fitted effect of over 40% in size
Description: National Center for Advancing Translational Sciences [NCATS] Assay Overview: Cytochrome P450 (CYP) enzymes are membrane-bound hemeproteins that play a key role in metabolism of drugs and xenobiotics. The CYP3A subfamily is the most abundant, representing 30% of the total adult hepatic CYP content, whereas CYP3A7 is found predominantly in human fetal liver and accounts up to 50% of the total fetal hepatic CYP content. Testing the effect of chemicals on CYP isozymes is useful to minimize the adverse drug reactions and toxicities in the drug development process. Chemicals were tested for their effect on CYP enzyme activities by using P450-Glo (TM) screening systems (Promega Corporation, Madison, WI). These systems provide a luminescent method containing proluciferin substrates and are converted to luciferin products by CYP isozymes. The luciferin products formed are detected with a luciferin detection reagent, and the amount of light produced is proportional to CYP activity. P450-Glo (TM) CYP3A7 screening system (Catalog. No. V8812) was used to detect the compounds that interfere with CYP3A7 activity. The positive control compound used for CYP3A7 assay is ketoconazole (Sigma-Aldrich, St. Louis, MO).
Assay Protocol Summary: Two ul of enzyme-substrate mix was dispensed into medium binding white/solid 1536-well plates (Greiner Bio-One North America Inc., Monroe, NC) using a Flying Reagent Dispenser (FRD, Aurora Discovery, San Diego, CA). Compounds dissolved in DMSO, and positive control (ketoconazole) were transferred to the assay plates at 23 nl using a Pintool station (Wako, San Diego, CA). The assay plates were incubated at room temperature for 10 min. Then 2 ul of NADPH regeneration solution was added to each well of the assay plates using an FRD and incubated at room temperature for 1 h. The reaction was stopped by adding 4 ul of detection reagent using an FRD and after 20 min incubation at room temperature the luminescence signal was measured using a ViewLux plate reader (Perkin Elmer, Shelton, CT). Data were expressed as relative luminescence units.
% is set by controls: 0 for no effect and ±100 for the full control effect.

Cytochrome P450 3A7 (Homo sapiens), sequence (P24462 whole entry, looked up): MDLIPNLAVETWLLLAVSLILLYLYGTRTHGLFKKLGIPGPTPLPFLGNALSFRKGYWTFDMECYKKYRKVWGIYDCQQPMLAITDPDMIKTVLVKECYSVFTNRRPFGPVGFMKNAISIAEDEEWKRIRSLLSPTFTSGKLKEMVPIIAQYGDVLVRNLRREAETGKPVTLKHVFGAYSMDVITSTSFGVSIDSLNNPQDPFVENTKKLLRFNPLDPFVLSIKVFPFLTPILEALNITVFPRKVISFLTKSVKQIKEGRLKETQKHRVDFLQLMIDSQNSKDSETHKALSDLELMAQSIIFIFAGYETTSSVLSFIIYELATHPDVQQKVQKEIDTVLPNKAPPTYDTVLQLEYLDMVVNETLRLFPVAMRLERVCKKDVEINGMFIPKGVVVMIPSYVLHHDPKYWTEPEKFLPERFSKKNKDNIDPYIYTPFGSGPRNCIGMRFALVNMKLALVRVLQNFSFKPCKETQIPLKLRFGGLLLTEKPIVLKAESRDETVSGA

SMILES	activity change, negative = inhibition
CC(C)=CCC/C(C)=C/CC/C(C)=C/CC/C=C(\C)CC/C=C(\C)CCC=C(C)C	-14.6% (inactive)
OC[C@H]1O[C@@H]2O[C@H]3[C@H](O)[C@@H](O)[C@@H](O[C@H]4[C@H](O)[C@@H](O)[C@@H](O[C@H]5[C@H](O)[C@@H](O)[C@@H](O[C@H]6[C@H](O)[C@@H](O)[C@@H](O[C@H]7[C@H](O)[C@@H](O)[C@@H](O[C@H]1[C@H](O)[C@@H]2O)O[C@@H]7CO)O[C@@H]6CO)O[C@@H]5CO)O[C@@H]4CO)O[C@@H]3CO	0.893% (inactive)
NC(=O)OCC(O)COc1ccc(Cl)cc1 (stereo not given)	36.4% (inactive)
CCN(CC)CCNC(=O)c1cc(Cl)c(N)cc1OC	-20.9% (inactive)
COc1ccc(-n2[nH]c(=O)c3[nH]c4cc(Cl)ccc4c(=O)c3c2=O)c(C)c1	4.27% (inactive)
Cn1nnc(-c2ccc(-c3ccc(N4C[C@H](CO)OC4=O)cc3F)cn2)n1	-4.78% (inactive)
COc1ccc(C(=O)Nc2ncc(-c3ccc(C(=O)O)cc3)s2)cc1	-1.69% (inactive)
CC(=O)N(O)CCCCCNC(=O)CCC(=O)N(O)CCCCCNC(=O)CCC(=O)N(O)CCCCCN	-0.836% (inactive)
CCCCC/C(C=O)=C\c1ccccc1	-8.14% (inactive)
Cc1c(C(=O)N2CCOc3ccc(-c4ccc(N)nc4)cc3C2)ccc(S(C)(=O)=O)c1F	0% (inactive)
CNC1CN(c2ccc3c(=O)c(C(=O)O)cn(-c4nccs4)c3n2)CC1OC (stereo not given)	23% [at 11.5 µM] (inactive)
CC(=O)Nc1c(I)cc(I)c(C(=O)O)c1I	-15.8% (inactive)
O=C(O)P(=O)(O)O	1.75% (inactive)
Cc1[nH]c(/C=C2\C(=O)Nc3ccc(F)cc32)c(C)c1C(=O)NC[C@H](O)CN1CCOCC1	0% (inactive)
Cc1c(C(N)=O)cc([N+](=O)[O-])cc1[N+](=O)[O-]	-6.76% (inactive)
Cn1c(=O)c2[nH]cnc2n(C)c1=O	2.6% (inactive)
CN(C)c1nc(NC2CCC(NC(=O)c3ccc(F)c(F)c3)CC2)nc2ccccc12 (stereo not given)	0% (inactive)
CNNCc1ccc(C(=O)NC(C)C)cc1	-0.555% (inactive)
CC(=O)NC[C@H]1CN(c2ccc(N3CCSCC3)c(F)c2)C(=O)O1	-20.4% (inactive)
CC(=O)NO	-21% (inactive)

SMILES	activity change, negative = inhibition
CC(C)[C@@H]1CC[C@@H](C)C[C@H]1OC(=O)c1ccccc1O	5.46% (inactive)
C[C@@H](O)[C@H](NC(=O)c1ccc(C#Cc2ccc(CN3CCOCC3)cc2)cc1)C(=O)NO	0% (inactive)
COc1ccc(CNC(=O)Nc2ccc3c(c2)N(C)C(=O)c2ccccc2S3)cc1OC	0% (inactive)
CN(C)CCN1C(=O)c2ccccc2N(C)c2ccccc21	-18.4% (inactive)
COC(=O)C1=C(C)NC(C)=C(C(=O)OCCN2CCN(C(c3ccccc3)c3ccccc3)CC2)C1c1cccc([N+](=O)[O-])c1 (stereo not given)	-4.41% (inactive)
CCN(CC)CC(=O)Nc1c(C)cccc1C	-27.1% (inactive)
CCCCCCCCCCCCCCCCCC[N+](C)(C)CCC[Si](OC)(OC)OC	-7.83% (inactive)
CC[C@@H](CO)NCCN[C@@H](CC)CO	30.5% (inactive)
O=C(O)c1ccccc1O	13.5% (inactive)
N=C(N)N	16.8% (inactive)
O=C(O)CCNC(=O)c1ccccc1	15% (inactive)
Cc1c(C)c2c(c(C)c1O)CC[C@@](C)(CCC[C@H](C)CCC[C@H](C)CCCC(C)C)O2	0% (inactive)
COc1cc(OC)c(C(=O)CCCN2CCCC2)c(OC)c1	-7.24% (inactive)
O=C(O)c1ccccc1NC(=O)N1CCC(c2ccccc2C(F)(F)F)CC1	0% (inactive)
c1ccc2c(CC3=NCCN3)cccc2c1	-20.3% (inactive)
CCC(C)C(N)C(=O)NCCN1CCOCC1 (stereo not given)	7.22% (inactive)
CN(C)C(=O)CNC(=O)Cc1ccccc1	-0.362% (inactive)
CCCCCCOC(=O)/N=C(\N)c1ccc(NCc2nc3cc(C(=O)N(CCC(=O)OCC)c4ccccn4)ccc3n2C)cc1	0% (inactive)
O=C(CO)[C@@H](O)[C@H](O)[C@@H](O)C(=O)O	6.17% (inactive)
C(#Cc1cccc(CN2CCOCC2)c1)CCN1CCCCC1	-2.92% (inactive)
